The record followed here is PubChem BioAssay (NCATS).

The nature of test [1]: Cell Viability - N2a (AID 540).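 Note: plate controls were DMSO alone for no effect and tamoxifen control for full effect; nearly all actives have a fitted effect of over 45% in size.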 The following applies: N2a mouse neuroblastoma cell viability; activity change, negative = cytotoxicity: at 92.2 µM (top of the series). Summed up: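 CellTiter-Glo ATP luminescence, read 20 min after reagent at room temperature, reported viability following 40 h compound treatment at 37 °C. N2a mouse neuroblastoma cells seeded 1500/well; Hill equation gave AC50.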

Test [2] in a line: Cell Viability - SH-SY5Y (AID 544).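 Note: cells exposed to compound for 40 hours; 0% = DMSO alone and -100% = 100 µM tamoxifen; nearly all actives have a fitted effect of over 55% in size.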 The following applies: SH-SY5Y neuroblastoma cell viability; viability change, negative = cytotoxic: at 92.2 µM (top of the series). In outline: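 Cytotoxicity measured via ATP-dependent luciferase luminescence (CellTiter-Glo) following 40 h, 37 °C exposure of 1500 SH-SY5Y cells per well. Concentration-response data were fitted with the standard Hill equation to give AC50.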

The nature of test [3]: Cell Viability - Renal Proximal Tubule (AID 545).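 Note: cells exposed to compound for 40 hours; 0% = DMSO only and -100% = 100 µM tamoxifen; nearly all actives have a fitted effect of over 40% in size.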 Summed up: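 Viability taken as intracellular ATP (CellTiter-Glo luminescence) after 40 hr, 37 °C compound treatment of primary proximal tubule cells from rat kidney, 1000 cells/well; Hill-equation fits of qHTS concentration-response data gave AC50.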
The target of test [4] is Cytochrome P450 3A4 (Homo sapiens) (UniProt P08684). In words: qHTS Assay for Inhibitors and Substrates of Cytochrome P450 3A4 (AID 884). Note: % is set by controls: 0 for no effect and ±100 for the full control effect; nearly all actives have a fitted effect of over 50% in size. Summed up: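 Luminescent readout of luciferin produced by CYP3A4 (20 nM) dealkylation of Luciferin-PPXE, 25 uM (its KM). NADPH-driven reaction ran 60 min at RT after 10 min compound preincubation; data scaled to 57 uM ketoconazole as 100% inhibition.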
Cytochrome P450 3A4 (Homo sapiens), sequence (P08684 whole entry, looked up): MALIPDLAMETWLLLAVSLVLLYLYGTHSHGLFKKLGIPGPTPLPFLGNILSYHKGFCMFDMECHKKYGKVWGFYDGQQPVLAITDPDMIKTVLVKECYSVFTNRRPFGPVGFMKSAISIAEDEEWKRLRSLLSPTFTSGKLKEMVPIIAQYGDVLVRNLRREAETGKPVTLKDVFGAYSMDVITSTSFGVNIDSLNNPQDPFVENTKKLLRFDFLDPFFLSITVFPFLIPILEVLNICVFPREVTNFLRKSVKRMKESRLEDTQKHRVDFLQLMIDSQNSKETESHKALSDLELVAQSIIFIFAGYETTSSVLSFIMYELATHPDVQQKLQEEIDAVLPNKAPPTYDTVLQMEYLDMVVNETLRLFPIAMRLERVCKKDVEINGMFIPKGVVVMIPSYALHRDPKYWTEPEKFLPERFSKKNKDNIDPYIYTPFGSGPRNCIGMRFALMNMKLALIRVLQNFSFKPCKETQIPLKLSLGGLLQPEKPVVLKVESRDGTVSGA

Test [5] in a line: Cell Viability - LYMP2-001 (AID 921).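 Note: 0% = DMSO only and full inhibition = tetraoctylammonium bromide control wells; nearly all actives have a fitted effect of over 70% in size.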 In outline:
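Cellular ATP loss read by luciferase luminescence after 24 h compound exposure at 37 C in complete medium. LYMP2-001 lymphoblastoid cells, 2500/well; qHTS concentration-response data fitted with Hill equation for AC50.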

Test [6] is described as follows: Cell Viability - LYMP2-003 (AID 965).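 Note: cells exposed to compounds for 24 h before reading; 0% = DMSO only and full effect = 92 µM tetraoctylammonium bromide; nearly all actives have a fitted effect of over 50% in size.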 In outline: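 CellTiter-Glo luminescence quantified ATP loss after 24 h compound treatment of LYMP2-003 lymphoblastoid cells at 37 C. Titration series were fitted with the standard Hill equation to give AC50.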
A short description of test [7]: Cell Viability - LYMP2-015 (AID 971).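 Note: 0% = DMSO only and full effect = 92 µM tetraoctylammonium bromide; nearly all actives have a fitted effect of over 55% in size.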 In outline:
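Cytotoxicity readout: decrease in intracellular ATP (CellTiter-Glo luminescence) in 2500 LYMP2-015 lymphoblastoid cells/well after 24 h compound exposure at 37 C. Concentration-response data fitted with the standard Hill equation to give AC50.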

Test [8] in a line: Cell Viability - LYMP2-019 (AID 973).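 Note: 0% = DMSO alone and full effect = 92 µM tetraoctylammonium bromide; nearly all actives have a fitted effect of over 55% in size.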 Summed up: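 AC50 values come from Hill-equation fits of luminescent intracellular ATP (CellTiter-Glo, 30 min, room temperature) following 24 h compound exposure at 37 C. Cells: LYMP2-019 lymphoblastoid line, 2500 per well, in complete culture medium.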
Test [9] is described as follows: Cell Viability - LYMP2-002 (AID 977).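 Note: plate controls were DMSO only for no effect and 92 µM tetraoctylammonium bromide for full effect.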 In outline: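 Human lymphoblastoid cells (2500/well) in complete medium were preincubated 5 hr at 37 C, then exposed to compounds for 24 hr at 37 C. Intracellular ATP was read by CellTiter-Glo luminescence; AC50 came from Hill-equation concentration-response fits.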
A short description of test [10]: Cell Viability - LYMP2-008 (AID 980). Note: % is set by controls: 0 for no effect and ±100 for the full control effect; nearly all actives have a fitted effect of over 60% in size. In outline:
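Cytotoxicity determined from ATP-dependent luciferase luminescence (CellTiter-Glo) following 24 h compound exposure of human lymphoblastoid LYMP2-008 cells at 37 C. Concentration-response data fitted to the Hill equation to give AC50.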

Test [11] in a line: Cell Viability - LYMP2-010 (AID 981). Note: % is set by controls: 0 for no effect and ±100 for the full control effect; nearly all actives have a fitted effect of over 55% in size. Summed up: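 CellTiter-Glo ATP luminescence measured cytotoxicity after 24 h compound exposure at 37 C. LYMP2-010 cells were seeded at 2500/well, with tetraoctylammonium bromide as control; concentration-response curves gave AC50 values by the Hill equation.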
Test [12] is described as follows: Cell Viability - LYMP2-012 (AID 982).
Test [13] is described as follows: Cell Viability - LYMP2-020 (AID 986). In outline:
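Cytotoxicity in qHTS format: luminescent ATP readout from CellTiter-Glo after 24 h compound exposure at 37 C in complete medium. LYMP2-020 lymphoblastoid cells were seeded at 2500/well; concentration-response data fitted to the Hill equation for AC50.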

Test [14] can be described thus: Cell Viability - LYMP2-022 (AID 987). In outline: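 Cytotoxicity read as decreased cellular ATP (CellTiter-Glo luminescence, 30 min room temperature) after 24 hours compound exposure of 2500 lymphoblastoid LYMP2-022 cells/well at 37 C. Concentration-response data fitted with standard Hill equation for AC50.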
Test [15] can be described thus: Cell Viability - LYMP1-002 - Assay at 40 hr (AID 994).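 Note: 0% = DMSO only and full inhibition = 92 µM tetraoctylammonium bromide; nearly all actives have a fitted effect of over 60% in size.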 In outline: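 Cytotoxicity was read as loss of cellular ATP (CellTiter-Glo luminescence) after 40 hr compound exposure at 37 C of 2500 LYMP1-002 lymphoblastoid cells per well. Concentration-response data were fitted with the standard Hill equation to give AC50.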
Test [16] is described as follows: qHTS assay for small molecule agonists of retinoid X receptor alpha signaling (AID 588544). The following applies: HEK293T RXRa-UAS-bla, beta-lactamase reporter, 18 h; 530 nm emission. Background: In qHTS, concentration-response curves come from the screen itself.
Test [17] is described as follows: qHTS assay for small molecule antagonists of retinoid X receptor alpha signaling (AID 588546; active = well fitted inhibition curve with a large enough effect in the signal ratio, with a control signal flat, not every such curve was filed as active; the % refers to the signal ratio;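 note: cells stimulated with 9-cis-retinoic acid as agonist; % is set by controls: 0 for no effect and ±100 for the full control effect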). The following applies: HEK293T RXRa-UAS-bla, beta-lactamase ratio, antagonist mode; measured here: W530 green channel, cytotoxicity proxy. In outline:
(§1)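 Beta-lactamase reporter inhibition, read as CCF4 fluorescence ratio (ex 405, em 460/530 nm) after 2 h at RT. HEK293T UAS-bla cells, 2500/well, were stimulated with 9-cis-RA at 500 or 100 nM final alongside test compound for 18 h at 37 C.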

Test [18] has as its target Retinoic acid receptor RXR-alpha (Homo sapiens) (UniProt P19793). The test is described as above. The following applies: HEK293T RXRa-UAS-bla, beta-lactamase ratio, antagonist mode. In outline:
as §1

For test [19], the target named is Tumor necrosis factor (Homo sapiens) (UniProt P01375). Description: qHTS assay to identify small molecules that stimulate Tumor Necrosis Factor-alpha (TNF-alpha) secretion (AID 651757; active = well fitted curve in the direction sought with a large enough effect in the signal ratio; the % refers to the signal ratio; note: 0% is about no effect). In outline:
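Secreted TNF-alpha quantified by TR-FRET sandwich of two labeled anti-TNF-alpha antibodies, incubated 3 hr at room temperature. Preceded by 17 hr, 37 C compound treatment of THP-1 cells at 3000 cells/well.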

A short description of test [20]: qHTS assay for small molecule antagonists of the retinoid-related orphan receptor gamma (ROR-gamma) signaling pathway - cell viability counter screen (AID 720652; active = well fitted curve in the direction sought with a large enough effect in the repeat runs; an effect the other way counts as inactive or inconclusive;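 note: CHO reporter cells with doxycycline-induced ROR-gamma expression; compound exposure lasted 16 hr before ATP read; % is set by controls: 0 for no effect and ±100 for the full control effect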). In outline:
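Cytotoxicity counter screen: intracellular ATP (CellTiter-Glo luminescence) measured in the doxycycline-induced CHO RORE-luciferase reporter line after 16 hr compound exposure at 37 C, 5% CO2.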

Structures are written as SMILES. Inconclusive results are not listed. Active and inactive are the calls of the source. Unless noted, calls come from the whole dose curve; as a rule, active = well fitted curve in the direction sought with a large enough effect; inconclusive = small, poorly fitted or top-dose-only effect, or another doubt; inactive = no such curve, though single readings can be large; an effect the other way counts as inactive or inconclusive.

Retinoic acid receptor RXR-alpha (Homo sapiens), sequence (P19793 whole entry, looked up): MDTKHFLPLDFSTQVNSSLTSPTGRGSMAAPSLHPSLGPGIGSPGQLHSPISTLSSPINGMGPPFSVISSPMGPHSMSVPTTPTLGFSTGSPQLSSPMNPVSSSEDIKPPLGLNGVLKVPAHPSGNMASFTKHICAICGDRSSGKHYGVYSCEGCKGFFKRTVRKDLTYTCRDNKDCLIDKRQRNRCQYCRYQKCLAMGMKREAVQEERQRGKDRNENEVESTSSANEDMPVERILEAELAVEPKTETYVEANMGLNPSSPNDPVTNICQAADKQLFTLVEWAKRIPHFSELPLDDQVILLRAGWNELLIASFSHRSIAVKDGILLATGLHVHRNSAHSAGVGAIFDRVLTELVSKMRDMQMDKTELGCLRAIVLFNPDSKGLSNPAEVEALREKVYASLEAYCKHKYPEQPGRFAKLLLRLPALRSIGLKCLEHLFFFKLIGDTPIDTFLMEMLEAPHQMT
Tumor necrosis factor (Homo sapiens), sequence (P01375 whole entry, looked up): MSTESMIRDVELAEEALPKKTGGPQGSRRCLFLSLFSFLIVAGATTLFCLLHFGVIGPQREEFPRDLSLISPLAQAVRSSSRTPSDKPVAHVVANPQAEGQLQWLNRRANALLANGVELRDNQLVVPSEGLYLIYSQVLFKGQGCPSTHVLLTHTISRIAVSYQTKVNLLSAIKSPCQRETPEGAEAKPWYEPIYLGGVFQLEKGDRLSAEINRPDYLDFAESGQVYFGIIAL

As to `O=NN1CCCCC1`, the Potency result in [1], in test [2], in test [4], in [5], in test [6] and in test [7] was “inactive” in each case. The Potency entry in test [8], in [9], in test [10], in test [11], in test [12] and in test [13] was “inactive” in each case. Besides, the Potency entry in test [14], in test [15] and in test [20] was “inactive” in each case. Further, the compound was classed as inactive in [3] and in [19]. The max response in test [16] is 5.16%; in test [17], -1.5%; in test [18], 14.4% (inactive).

For the compound `C=CCCl`, the Potency entry in test [1], in test [2], in test [4], in test [5], in [6] and in [7] was “inactive” each time. For the same compound, the Potency entry in [8], in [9], in test [10], in test [11], in [12] and in test [13] was “inactive” in each case. Besides, the Potency result in [14], in test [15] and in test [20] was “inactive” throughout. Besides, the compound was called inactive in [3] and in [19]. In addition, in [16], the max response is -13.3%.

For the compound `O=C(Cl)OCc1ccccc1`, the Potency result in test [1], in test [2], in [4], in [5], in [6] and in [7] was “inactive” each time. The Potency result in [8], in [9], in test [10], in test [11], in test [12] and in [13] was “inactive” each time. The Potency result in [14], in [15] and in [20] was “inactive” in each case. Further, the outcome in [3] and in test [19] was inactive. In addition, the max response in test [16] was -1.31%; in test [17] it was -3.27%; in test [18], -3.17% (inactive).

Turning to `CN(C)C(=O)Cl`, the Potency result in test [1], in [2], in test [4], in test [5], in test [6] and in test [7] was “inactive” in each case. For the same compound, the Potency result in test [8], in test [9], in test [10], in test [11], in [12] and in test [13] was “inactive” in each case. Further, the Potency entry in [14], in [15] and in test [20] was “inactive” each time. Besides, the compound was called inactive in test [3] and in test [19]. Besides, the max response was -5.01% in test [16], 3.53% in test [17] and 8.18% (inactive) in test [18].

Regarding `N#CCBr`, the Potency entry in [1], in [2], in test [4], in test [5], in [6] and in [7] was “inactive” each time. Moreover, the Potency result in [8], in test [9], in test [10], in test [11], in [12] and in test [13] was “inactive” in each case. For the same compound, the Potency result in test [14] and in [15] was “inactive” each time. The compound was classed as inactive in test [3] and in test [19]. Moreover, the max response in test [16] was -6.36%; in test [17], 1.14%; in [18], -1.67% (inactive).

For the compound `O=C(O)C(Cl)(Cl)Br`, the Potency result in test [1], in test [2], in test [4], in test [5], in [6] and in [7] was “inactive” throughout. Further, the Potency result in test [8], in [9], in test [10], in [11], in [12] and in test [13] was “inactive” each time. In addition, the Potency entry in test [14], in test [15] and in [20] was “inactive” in each case. The outcome in [3] and in test [19] was inactive. Further, the max response was -15.6% in test [16], 1.14% in [17] and 1% (inactive) in [18].

As for `OCCCCO`, the Potency result in [1], in [2], in [4], in test [5], in test [6] and in test [7] was “inactive” each time. Also, the Potency entry in test [8], in test [9], in test [10], in test [11], in test [12] and in test [13] was “inactive” each time. Moreover, the Potency result in [14], in test [15] and in [20] was “inactive” throughout. Besides, the compound was called inactive in test [3] and in [19]. Moreover, the results for the max response in test [16], in test [17] and in test [18] were 1.71%, -5.28% and -1.35% (inactive), respectively.
